In PubChem BioAssay (NCATS):
“And” between values parts separate entries of the source, which are not always exact repeats. Equal values may be shown once. Results filed as inconclusive are left out. Where a call stands in place of a potency, no number is given. The source made the active and inactive calls. Calls follow the shape of the dose curve; as a rule, active = well fitted inhibition curve with a large enough effect; inconclusive = small, poorly fitted or top-dose-only effect; inactive = flat fitted curve, though single readings scatter.

These molecules were tested on TAB165 (assay: qHTS profiling for inhibitors of Plasmodium falciparum proliferation (AID 504749; also: nearly all actives have a fitted effect of over 60% in size)). Settings: P. falciparum in erythrocytes, SYBR Green DNA, 72 h; series mostly up to 28.7 µM.
Method in brief: (§1)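 Each compound contacts P. falciparum-infected red blood cells for 72 h at 37 C; lysis buffer (Tris, EDTA, saponin, Triton X, SYBR Green I) is added and fluorescence measured next morning; values normalized to controls.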
Potency is read from the fitted curve at half-maximal effect.

| SMILES | Potency |
| --- | --- |
| C=CCC1(C(C)CCC)C(=O)N=C(S)NC1=O (stereo not given) | inactive |
| CCOc1ccc2c3c1O[C@H]1[C@@H](O)C=C[C@H]4[C@@H](C2)N(C)CC[C@@]341 | inactive |
| CCCCCl | inactive |
| CCC(=O)O[C@@](Cc1ccccc1)(c1ccccc1)[C@@H](C)CN(C)C | inactive |
| ClC(Cl)(Cl)Cl | inactive |
| COC([CH2][Hg])CNC(=O)c1ccccc1OCC(=O)O (stereo not given) | inactive |
| N#CC(C#N)=Cc1cc(O)c(O)c(O)c1 | 7.94 µM (active) |

What follows are molecules tested on W2 in the same assay as above. Settings: P. falciparum in erythrocytes, SYBR Green DNA, 72 h; series mostly up to 28.7 µM.
Method in brief: as §1

| SMILES | Potency |
| --- | --- |
| CC(C)(C)c1cc(O)ccc1O | 1.69 µM (active) and 4.26 µM (active) |
| CNC(=O)Oc1ccccc1C(=O)Nc1ccccc1 | 13.5 µM (active) |
| CN1CCCC(=C(c2cccs2)c2cccs2)C1 | 4.78 µM (active) |
| F/C(COc1ccc2c(c1)[nH]c1ccccc12)=C1/CN2CCC1CC2 | 1.51 µM (active) |
| CCOC(=O)c1ccccc1C(=O)OCC | inactive |
| c1ccc(C2(N3CCCC3)CCCCC2)cc1 | 7.57 µM (active) |
| CCCC(C)(COC(N)=O)COC(=O)NC1CC1 (stereo not given) | inactive |
| CN1[C@@H]2CC[C@H]1CC(OC1c3ccccc3CCc3ccccc31)C2 (stereo not given in full) | 2.28 µM (active) |
| [Cl-].[Cl-].[Hg+2] | 9.53 µM (active) |
| O=C(CS(=O)C(c1ccccc1)c1ccccc1)NO (stereo not given) | inactive |
| CC(N)Cc1ccc(O)cc1 (stereo not given) | inactive |
| c1cc2c(c(NC3=NCCN3)c1)CCCC2 | inactive |
| O=C(NCNC(=O)NC1C(=O)NC(=O)N1CO)NC1C(=O)NC(=O)N1CO (stereo not given) | inactive |
| CCC1(c2ccccc2)C(=O)NC(=O)N(C)C1=O (stereo not given) | 6.75 µM (active) |
| O=Cc1ccco1 | inactive |
| O=C(NC(=O)c1c(F)cccc1F)Nc1ccc(Cl)c(Oc2ncc(C(F)(F)F)cc2Cl)c1 | inactive |
| C/C(=C\c1csc(C)n1)[C@@H]1C[C@@H]2O[C@]2(C)CCC[C@H](C)[C@H](O)[C@@H](C)C(=O)C(C)(C)[C@@H](O)CC(=O)O1 | 0.0013 µM (active) |
| CCC(C)(S(=O)(=O)CC)S(=O)(=O)CC | inactive |
| C[C@@H](Cc1ccccc1)NCCC(c1ccccc1)c1ccccc1 | 2.87 µM (active) |
| CC12NC(Cc3ccccc31)c1ccccc12 (stereo not given) | 4.26 µM (active) |
| C=CCC1(C(C)CCC)C(=O)N=C(S)NC1=O (stereo not given) | inactive |
| ClC(Cl)(Cl)Cl | inactive |
| COC([CH2][Hg])CNC(=O)c1ccccc1OCC(=O)O (stereo not given) | inactive |
